According to PubChem BioAssay (NCI):
The panel holds about 79,000 compounds, 15% with a hit somewhere; the sample as a whole holds those more often. Values without a mark were called inactive. Activity calls are given as the source filed them. No stated cut-off is given here; in the data, active means growth inhibition above about 70%; inactive means the rest.

Tests used:
[1] = NCI Yeast Anticancer Drug Screen. Data for the rad50 strain (AID 155);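 further: 0% = growth of vehicle-only cultures of the same strain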; conditions: S. cerevisiae rad50 strain growth inhibition; at 50.0 µM; active compounds read high
Method in brief: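 Cells are treated with compound, grown, and their growth is then scored against vehicle-only cultures of the same repair-deficient yeast strain.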

[2] = NCI Yeast Anticancer Drug Screen. Data for the mec2-1 strain (AID 157); conditions: S. cerevisiae mec2-1 strain, at 50.0 µM, active compounds read high
Method in brief: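 Growth inhibition is read against vehicle-treated controls after compound exposure of the mec2-1 yeast strain, which is defective in DNA damage repair or cell cycle control.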

[3] = NCI Yeast Anticancer Drug Screen. Data for the sgs1 mgt1 strain (AID 161);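 further: 0% = growth of cultures given vehicle only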; conditions: S. cerevisiae sgs1 mgt1 strain, at 50.0 µM, active compounds read high
Method in brief: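 Yeast cells carrying a defined DNA-repair defect were exposed to test compounds. Growth inhibition was measured relative to vehicle-treated controls.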

[4] = NCI Yeast Anticancer Drug Screen. Data for the cln2 rad14 strain (AID 165);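 further: 0% = growth equal to vehicle treated cultures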; conditions: S. cerevisiae cln2 rad14 strain, at 50.0 µM, active compounds read high
Method in brief: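 Growth inhibition, relative to vehicle-treated controls, is the read-out. The test organism is a yeast strain with defined genetic alterations, cln2 rad14.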

[5] = NCI Yeast Anticancer Drug Screen. Data for the bub3 strain (AID 167); conditions: S. cerevisiae bub3 mutant strain, at 50.0 µM, active compounds read high
Method in brief: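 Part of a panel of yeast mutants defective in DNA damage repair or cell cycle regulation. Each strain is grown with compound, and inhibition is calculated relative to solvent-treated cultures.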

[6] = NCI Yeast Anticancer Drug Screen. Data for the mlh1 rad18 strain (AID 175); conditions: S. cerevisiae mlh1 rad18 strain growth inhibition; at 50.0 µM; active compounds read high
Method in brief: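 Cells of a genetically altered yeast strain, deficient in DNA damage repair, were treated with compound. Their growth was then compared with that of vehicle-treated cultures to give inhibition.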

Structure (SMILES)	growth inhibition [1]	growth inhibition [2]	growth inhibition [3]	growth inhibition [4]	growth inhibition [5]	growth inhibition [6]
COc1ccc2[nH]c(C(F)(F)F)cc(=O)c2c1	9.4%	11.7%	5.2%	-7.95%	4.65%	14.8%
COc1cc(OC(=O)/C=C2/CCC(=O)O2)c2c(c1)OC1OC(=O)CC21 (stereo not drawn)	13.6%	-4.95%	13.8%	-3.4%	-1.9%	15.8%
Cn1c(=O)c2c(nc(CN3CCOCC3)n2C)n(C)c1=O	-1.35%	-11.2%	3.55%	-25.4%	3.6%	7.2%
CCOC(=O)/C(=C(/C)N=Cc1ccccc1[N+](=O)[O-])C(NN=O)c1ccccc1[N+](=O)[O-] (stereo not drawn)	11.9%	4.85%	-9.55%	8.5%	-5%	17.8%
O=C1CN(C(=O)c2ccccc2)C(=S)N1	22.5%	6.7%	11.7%	-17.9%	4.75%	4.5%
C[C@]12CCC(=O)C=C1CC[C@@H]1[C@@H]2[C@@H](O)C[C@@]2(C)[C@H]1CC[C@]2(O)C(=O)CO	12.7%	2.25%	-31.6%	7%	-30.1%	-35%
CCCCCCCCCCC1OCC(CC)([N+](=O)[O-])CO1 (stereo not drawn)	10.2%	-27.9%	18.3%	-46.4%	9.25%	-10.6%
CCCCCCCCCCCCCCC/C=C\C(=O)O	15.2%	-5.8%	-3.4%	10.3%	9.45%	1.4%
Cc1ccc2occ(/C=N/NC(N)=S)c(=O)c2c1	-11.4%	-2.7%	12.3%	0.6%	1.2%	0.8%
OC(Cc1ccccc1)CN1CCN(c2ccccc2)CC1 (stereo not drawn)	10.4%	4%	8%	17.1%	8.05%	4.05%
Cc1c(O)c([N+](=O)[O-])cc2c1OCOC2	3.8%	11.6%	-3.15%	-9.4%	-17.5%	0%
COC(=O)C1C(=O)CC(C)(O)C(C(=O)OC)C1c1ccc(N(C)C)cc1 (stereo not drawn)	-10.5%	19.9%	7.7%	53%	15.1%	-25.4%
CC(C)C(=O)NCc1ccccc1Sc1ccccc1CNC(=O)C(C)C	-13.8%	6.1%	-18.5%	-10%	1.4%	-0.7%
N#CN=C(N)NC(=O)/C=C/C=C/c1ccc(Cl)cc1	5.8%	16.8%	0.8%	9.8%	38%	24.8%
c1ccc(C(SN=C2CCCCC2)(c2ccccc2)c2ccccc2)cc1	-4.35%	-2.6%	-25.6%	10.9%	-1.2%	-13.1%
NC(=O)N/N=C/c1ccc([N+](=O)[O-])s1	-29.6%	-0.8%	1.8%	-39%	-6.9%	-8.5%
NS(=O)(=O)c1ccc(N=C2C=CC(=O)C=C2)cc1	13.6%	4.5%	-0.2%	-36.4%	-4.05%	-3.95%
CCCCS(=O)(=O)C[N+](C)(CC)CC	34.1%	-0.7%	-5.45%	-6.85%	-4.65%	3.45%
CCC(CC)CCC(=O)CC(C)C	23.9%	-3.5%	-15.6%	5.5%	-19%	7.1%

Structure (SMILES)	growth inhibition [1]	growth inhibition [2]	growth inhibition [3]	growth inhibition [4]	growth inhibition [5]	growth inhibition [6]
C/C(=N\N)c1ccc(-c2ccccc2)cc1	10.6%	8.9%	6.45%	-32.8%	-30.7%	-5.4%
CCCC(=O)Oc1ccc(C)cc1C(C)(C)C	6.65%	-22.2%	-4.95%	9.5%	-10.2%	4.25%
NC(=O)C1C(=O)NC(=O)C1=O (stereo not drawn)	-21.5%	-17.9%	-8.75%	-7.7%	-9.75%	-22.4%
CC(C)(C)c1ccc(OS(=O)(=O)c2ccc(Cl)c(Cl)c2)cc1	0.4%	17.4%	0.35%	31.6%	6.8%	-4.85%
CCOC(=O)/C=C/n1c2ccccc2c(=O)c2cc(OC)ccc21	-3.25%	-13.6%	-18.8%	3.6%	-8.95%	-2.4%
COc1ccc(-c2cc(=O)c3c(O)c(OC)c(O)c(OC)c3o2)cc1OC	-0.4%	-37.5%	5.1%	5.15%	29.7%	20%
COC(=O)/C=C1/OC(c2ccc(C)cc2C)=CC1=O	47.8%	50.7%	42.5%	0.8%	26.6%	57.1%
N#C/C(C(=O)Nc1ccccc1)=C(/N)N1CCCC1	18.4%	-15.7%	1.85%	-5.65%	-14.3%	25.6%
CCOC(=O)C(=CNc1cccc(N)n1)C(=O)OCC	-3.35%	-17.9%	28%	-8.55%	20.4%	5.75%
CCC(/C=C/C(C)C1CCC2C3CC=C4CC(OC(=O)Nc5ccccc5)CCC4(C)C3CCC12C)C(C)C (stereo not drawn)	-6.65%	2.1%	-4.9%	77.2% (active)	5.55%	57.5%
CCN1C(=O)/C(=C/c2ccc(OCC(=O)O)cc2)SC1=S	-6.9%	-10.9%	0.35%	-44.9%	-2.2%	-9.65%
CC(=O)[C@H]1[C@H](C)C[C@H]2[C@@H]3CCC4=CC(=O)CC[C@]4(C)[C@@]3(F)C(=O)C[C@@]21C	-5.45%	1.2%	-3.3%	-28.4%	6%	4%
OC(C/C(=N\Nc1ccccc1)c1ccc(F)cc1)(C(F)(F)F)C(F)(F)F	98.3% (active)	98.8% (active)	98.5% (active)	97.8% (active)	98.3% (active)	98.6% (active)
CC1Oc2c(c(=O)oc3ccccc23)[C@@]1(C)CC1C[C@H](C)C(=O)O1 (stereo partly drawn)	31.6%	25.9%	35.2%	11.5%	11.4%	39.1%
COc1cccc(S(=O)(=O)c2c(C)cc(C)cc2C)c1	-12.7%	-12.6%	-12.8%	-42%	1.1%	-12.8%
CCCCCc1c(Cl)nc(Cl)nc1Cl	-14.2%	11.2%	12.3%	-38.8%	26.9%	-18.1%
CCCCC(O)C(C)(C)C (stereo not drawn)	1.5%	-8.65%	3.55%	6.55%	9.65%	7.2%
O=c1cc(-c2ccc(Cl)cc2)oc(-c2ccc(Cl)cc2)c1	5.5%	-7.65%	4.05%	-35.9%	0.7%	2.8%
CC1C(O)CC23COC(=O)C2=CCCC3C1(C)CCC1COC(=O)C1 (stereo not drawn)	-5.05%	-21.9%	17.9%	5.85%	-10.4%	7.45%
